The full data set covers some 8,800 targets. This sample favours those with a hit. About 0.5% of all pairs of compound and target were hits.
Legend:
Assay in all cases: log2 fold change, soluble protein after heating vs DMSO (PISA); higher = thermal stabilisation; K562 lysate, 10 uM; active = over 0.2 and 3.5 SD of the protein, either way, in both replicates (recomputed)
[1] = compound: C1=CC=C(C=C1)[C@H](COC2=CC3=C(C=C2)NC(=O)N3)NC(=O)C4=CC=CN(C4=O)CC5=CC(=C(C=C5)F)F
Procedure, shortened: (§1)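 Values give the log-two fold change in thermal stability against solvent controls, from duplicates. Crude K562 extract at 1 mg/mL protein, made by dounce homogenisation in PBS pH 7.4 with 1 mM MgCl2, was treated with 10 μM compound for 30 min. After 3 min heating across 48°C-58°C, aliquots were pooled, adjusted to 0.5% NP-40 at 4°C and centrifuged at 21,000xg for 90 min. The supernatant was measured by TMTpro 16plex LC-MS/MS with channel sums equalised.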

[2] = compound: CC1=C(SC2=C1C(=N[C@H](C3=NN=C(N32)C)CC(=O)N)C4=CC=C(C=C4)Cl)C
Procedure, shortened: as §1

[3] = compound: CC1=C2C(=CC=C1)N=C(N(C2=O)C3=CC=CC=C3C)CN4C=NC5=C(N=CN=C54)N
Procedure, shortened: as §1

[4] = compound: Cc1sc2c(c1C)C(c1ccc(Cl)cc1)=N[C@@H](CC(=O)OC(C)(C)C)c1nnc(C)n1-2
Procedure, shortened: as §1

[5] = compound: c1ccc([C@@H]2C[C@H]2NC2CCNCC2)cc1
Procedure, shortened: as §1

Measured: log2 fold change

XPOT (UniProt O43592)
inactive: [1] -0.017 | [2] 0.008 | [3] 0.037 | [4] 0.003 | [5] 0.021

USP48 isoform 8 (UniProt Q86UV5)
inactive: [1] 0.006 | [2] -0.016 | [3] 0.015 | [4] 0.003 | [5] 0.035

VPS39 (UniProt Q96JC1)
inactive: [1] -0.008 | [2] -0.002 | [3] -0.006 | [4] -0.009 | [5] 0.3

WRB (UniProt O00258)
UniProt O00258, sequence (O00258 whole entry, looked up): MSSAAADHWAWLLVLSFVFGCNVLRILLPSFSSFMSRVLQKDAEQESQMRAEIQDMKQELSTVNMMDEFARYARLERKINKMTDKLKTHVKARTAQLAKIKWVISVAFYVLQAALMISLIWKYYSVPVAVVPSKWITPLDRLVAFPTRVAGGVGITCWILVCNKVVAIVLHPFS
inactive: [1] 0.018 | [2] -0.021 | [3] -0.029 | [4] 0 | [5] -0.191

ZC2HC1A (UniProt Q96GY0)
inactive: [1] 0.059 | [2] -0.046 | [3] -0.018 | [4] 0.106 | [5] -0.058

ZMYM1 (UniProt Q5SVZ6)
inactive: [1] 0.009 | [2] 0.099 | [3] -0.012 | [4] 0 | [5] -0.2

ZNF318 (UniProt Q5VUA4)
UniProt Q5VUA4, sequence (Q5VUA4 whole entry, looked up): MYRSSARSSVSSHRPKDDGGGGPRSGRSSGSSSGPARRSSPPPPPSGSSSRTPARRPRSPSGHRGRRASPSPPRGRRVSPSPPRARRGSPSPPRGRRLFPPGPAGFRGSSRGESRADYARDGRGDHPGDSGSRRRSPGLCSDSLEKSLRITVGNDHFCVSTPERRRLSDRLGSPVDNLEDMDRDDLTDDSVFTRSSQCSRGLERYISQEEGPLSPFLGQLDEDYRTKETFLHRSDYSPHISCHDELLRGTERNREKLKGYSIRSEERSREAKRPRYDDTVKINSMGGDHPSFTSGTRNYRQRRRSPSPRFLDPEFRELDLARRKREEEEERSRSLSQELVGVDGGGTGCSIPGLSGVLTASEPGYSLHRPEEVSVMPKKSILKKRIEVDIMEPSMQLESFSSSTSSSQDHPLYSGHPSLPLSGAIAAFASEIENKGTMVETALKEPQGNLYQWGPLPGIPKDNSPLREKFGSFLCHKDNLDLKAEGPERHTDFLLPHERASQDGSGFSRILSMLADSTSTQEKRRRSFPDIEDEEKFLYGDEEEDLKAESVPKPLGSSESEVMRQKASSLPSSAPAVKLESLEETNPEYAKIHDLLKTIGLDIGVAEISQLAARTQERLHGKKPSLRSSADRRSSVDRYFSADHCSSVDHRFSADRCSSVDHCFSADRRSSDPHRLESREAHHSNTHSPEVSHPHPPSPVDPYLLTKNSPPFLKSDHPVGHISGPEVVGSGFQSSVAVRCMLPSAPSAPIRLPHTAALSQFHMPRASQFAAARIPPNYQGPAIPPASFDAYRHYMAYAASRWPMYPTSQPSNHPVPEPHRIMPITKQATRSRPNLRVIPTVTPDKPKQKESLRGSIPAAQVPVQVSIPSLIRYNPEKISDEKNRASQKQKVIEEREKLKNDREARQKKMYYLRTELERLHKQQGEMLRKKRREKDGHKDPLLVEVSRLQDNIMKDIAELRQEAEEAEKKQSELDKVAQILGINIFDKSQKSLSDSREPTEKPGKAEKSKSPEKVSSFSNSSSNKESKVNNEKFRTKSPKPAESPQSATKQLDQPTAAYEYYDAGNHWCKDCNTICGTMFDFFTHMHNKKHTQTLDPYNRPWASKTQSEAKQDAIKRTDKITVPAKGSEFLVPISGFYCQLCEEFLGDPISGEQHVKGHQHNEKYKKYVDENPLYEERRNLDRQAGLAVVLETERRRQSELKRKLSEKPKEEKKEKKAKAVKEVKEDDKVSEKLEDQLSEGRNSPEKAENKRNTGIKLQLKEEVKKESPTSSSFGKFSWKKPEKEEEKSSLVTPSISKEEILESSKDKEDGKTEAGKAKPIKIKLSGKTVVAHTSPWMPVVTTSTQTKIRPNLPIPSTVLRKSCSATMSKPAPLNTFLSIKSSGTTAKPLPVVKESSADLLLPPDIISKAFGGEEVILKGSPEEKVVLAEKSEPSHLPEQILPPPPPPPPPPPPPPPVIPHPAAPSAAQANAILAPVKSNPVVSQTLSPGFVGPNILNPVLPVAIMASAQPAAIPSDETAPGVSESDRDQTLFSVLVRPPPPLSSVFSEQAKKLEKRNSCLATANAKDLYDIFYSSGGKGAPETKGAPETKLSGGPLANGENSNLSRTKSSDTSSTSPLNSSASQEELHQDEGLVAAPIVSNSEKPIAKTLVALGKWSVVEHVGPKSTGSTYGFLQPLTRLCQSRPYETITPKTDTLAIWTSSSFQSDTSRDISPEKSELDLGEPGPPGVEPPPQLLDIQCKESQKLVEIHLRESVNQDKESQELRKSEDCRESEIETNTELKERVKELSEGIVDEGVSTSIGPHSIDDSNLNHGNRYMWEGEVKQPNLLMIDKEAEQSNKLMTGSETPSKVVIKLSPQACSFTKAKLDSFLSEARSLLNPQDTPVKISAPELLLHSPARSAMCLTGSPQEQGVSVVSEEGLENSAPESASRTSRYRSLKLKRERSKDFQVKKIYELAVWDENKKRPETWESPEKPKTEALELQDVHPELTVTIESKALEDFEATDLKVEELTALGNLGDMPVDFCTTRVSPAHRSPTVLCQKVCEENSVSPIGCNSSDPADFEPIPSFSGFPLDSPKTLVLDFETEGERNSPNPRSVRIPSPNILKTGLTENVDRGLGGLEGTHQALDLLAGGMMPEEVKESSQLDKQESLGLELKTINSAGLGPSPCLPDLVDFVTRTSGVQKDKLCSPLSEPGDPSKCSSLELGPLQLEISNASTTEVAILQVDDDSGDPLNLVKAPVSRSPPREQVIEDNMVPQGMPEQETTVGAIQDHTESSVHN
inactive: [1] -0.017 | [2] 0.133 | [3] 0 | [4] 0.018 | [5] 0.038

ZMYM4 (UniProt Q5VZL5)
inactive: [1] 0.133 | [2] -0.081 | [3] -0.054 | [4] -0.023 | [5] 0.011

USP9X (UniProt Q93008)
inactive: [1] -0.033 | [2] 0.005 | [3] 0.014 | [4] 0.008 | [5] -0.001

VAMP2 (UniProt P63027)
inactive: [1] -0.045 | [2] -0.053 | [3] -0.024 | [4] 0.014 | [5] 0.081

ZDHHC18 (UniProt Q9NUE0)
inactive: [1] 0.103 | [2] 0.115 | [3] 0.075 | [4] -0.072 | [5] 0.043

ZC3H11A (UniProt O75152)
inactive: [1] -0.015 | [2] 0 | [3] 0.081 | [4] 0.023 | [5] 0.063

VPS33A (UniProt Q96AX1)
inactive: [1] 0 | [2] 0.017 | [3] 0.014 | [4] -0.013 | [5] -0.01

ZHX1 (UniProt Q9UKY1)
inactive: [1] 0.016 | [2] 0.036 | [3] 0.022 | [4] -0.224 | [5] -0.22

VASP (UniProt P50552)
UniProt P50552, sequence (P50552 whole entry, looked up): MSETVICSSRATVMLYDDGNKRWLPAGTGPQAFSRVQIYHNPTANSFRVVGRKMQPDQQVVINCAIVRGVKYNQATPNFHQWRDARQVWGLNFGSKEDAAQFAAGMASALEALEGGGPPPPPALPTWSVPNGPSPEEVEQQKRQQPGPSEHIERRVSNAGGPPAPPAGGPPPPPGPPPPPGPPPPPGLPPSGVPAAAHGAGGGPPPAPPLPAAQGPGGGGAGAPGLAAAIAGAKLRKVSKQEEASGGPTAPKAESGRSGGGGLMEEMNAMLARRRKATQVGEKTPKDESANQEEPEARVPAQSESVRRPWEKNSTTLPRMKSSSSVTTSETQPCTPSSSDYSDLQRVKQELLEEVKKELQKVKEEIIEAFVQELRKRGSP
inactive: [1] -0.005 | [2] 0.006 | [3] 0.008 | [4] -0.052 | [5] 0.017

VCPIP1 (UniProt Q96JH7)
inactive: [1] -0.025 | [2] -0.008 | [3] 0.002 | [4] -0.052 | [5] -0.002

ZSWIM8 isoform 4 (UniProt A7E2V4)
inactive: [1] 0.076 | [2] -0.038 | [3] 0.071 | [4] 0.013 | [5] 0.03

VARS (UniProt P26640)
inactive: [1] -0.022 | [2] 0.013 | [3] 0.013 | [4] 0 | [5] 0.031

USP16 (UniProt Q9Y5T5)
inactive: [1] 0.047 | [2] -0.015 | [3] 0.011 | [4] 0.038 | [5] -0.002

VRK2 (UniProt Q86Y07)
inactive: [1] 0.004 | [2] 0 | [3] -0.242 | [4] -0.023 | [5] -0.018

USP10 isoform 2 (UniProt Q14694)
inactive: [1] -0.038 | [2] 0.029 | [3] 0 | [4] -0.013 | [5] 0.023

VPS4A (UniProt Q9UN37)
inactive: [1] -0.056 | [2] 0.034 | [3] -0.102 | [4] 0.017 | [5] 0.074

WDR41 (UniProt Q9HAD4)
inactive: [1] 0.043 | [2] 0.013 | [3] 0.02 | [4] -0.047 | [5] -0.012

VTN (UniProt P04004)
inactive: [1] -0.009 | [2] -0.039 | [3] -0.094 | [4] -0.053 | [5] -0.222

UPF3B (UniProt Q9BZI7)
inactive: [1] 0.031 | [2] -0.008 | [3] -0.043 | [4] 0.022 | [5] -0.097

XPO1 (UniProt O14980)
inactive: [1] -0.024 | [2] 0.023 | [3] 0.012 | [4] 0.008 | [5] 0.023

YRDC (UniProt Q86U90)
inactive: [1] -0.009 | [2] 0.02 | [3] -0.046 | [4] -0.029 | [5] -0.053

USP8 (UniProt P40818)
inactive: [1] -0.018 | [2] 0.016 | [3] 0.01 | [4] 0.009 | [5] 0.036

ZNF598 isoform 3 (UniProt Q86UK7)
inactive: [1] -0.037 | [2] -0.014 | [3] 0.006 | [4] 0.034 | [5] 0.025

ZZEF1 (UniProt O43149)
inactive: [1] -0.022 | [2] -0.004 | [3] 0.012 | [4] -0.05 | [5] -0.028

YEATS4 (UniProt O95619)
UniProt O95619, sequence (O95619 whole entry, looked up): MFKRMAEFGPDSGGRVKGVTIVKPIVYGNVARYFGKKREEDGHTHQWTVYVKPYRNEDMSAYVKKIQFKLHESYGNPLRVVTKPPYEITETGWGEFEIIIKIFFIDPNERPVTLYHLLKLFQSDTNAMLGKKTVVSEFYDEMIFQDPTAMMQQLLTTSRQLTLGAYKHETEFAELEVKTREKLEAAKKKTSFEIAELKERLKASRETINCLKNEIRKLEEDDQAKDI
inactive: [1] -0.014 | [2] 0.05 | [3] -0.029 | [4] 0.046 | [5] 0.25

USE1 (UniProt Q9NZ43)
inactive: [1] 0.006 | [2] 0.008 | [3] -0.119 | [4] -0.109 | [5] -0.002

WDHD1 (UniProt O75717)
inactive: [1] 0.018 | [2] -0.011 | [3] -0.017 | [4] 0.011 | [5] 0.067

WDCP (UniProt Q9H6R7)
inactive: [1] 0.023 | [2] 0.068 | [3] -0.04 | [4] 0.049 | [5] 0.025

ZNF217 (UniProt O75362)
inactive: [1] -0.037 | [2] 0.075 | [3] 0.129 | [4] 0.053 | [5] 0

ZMYM2 (UniProt Q9UBW7)
inactive: [1] 0.105 | [2] 0.07 | [3] 0.062 | [4] 0.015 | [5] 0.183

UQCRC2 (UniProt P22695)
inactive: [1] 0.003 | [2] 0.037 | [3] -0.007 | [4] 0.006 | [5] -0.015

VPS41 (UniProt P49754)
inactive: [1] -0.046 | [2] 0.005 | [3] -0.016 | [4] 0.067 | [5] 0.13

ULK3 isoform 4 (UniProt Q6PHR2)
inactive: [1] -0.015 | [2] 0.043 | [3] -0.117 | [4] -0.026 | [5] 0.125

VPS72 (UniProt Q15906)
inactive: [3] 0.027 | [4] -0.015 | [5] -0.035

ZKSCAN8 (UniProt Q15776)
inactive: [3] -0.065 | [4] -0.026

YES1 (UniProt P07947)
inactive: [1] -0.068 | [2] -0.099 | [3] 0.009 | [4] -0.045 | [5] 0

USP48 (UniProt Q86UV5)
inactive: [1] -0.104 | [2] -0.028 | [3] -0.029 | [4] 0.098 | [5] -0.187

ZNF346 (UniProt Q9UL40)
UniProt Q9UL40, sequence (Q9UL40 whole entry, looked up): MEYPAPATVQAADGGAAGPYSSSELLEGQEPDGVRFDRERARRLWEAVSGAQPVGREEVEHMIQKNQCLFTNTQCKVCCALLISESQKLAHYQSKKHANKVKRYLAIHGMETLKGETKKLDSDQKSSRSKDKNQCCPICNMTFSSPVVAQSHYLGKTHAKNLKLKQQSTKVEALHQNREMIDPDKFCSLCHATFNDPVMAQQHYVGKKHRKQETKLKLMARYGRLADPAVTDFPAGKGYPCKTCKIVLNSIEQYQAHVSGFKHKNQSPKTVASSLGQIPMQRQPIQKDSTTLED
inactive: [1] 0.031 | [2] -0.017 | [5] -0.086
active: [4] -0.205

UNC13A (UniProt Q9UPW8)
inactive: [5] -0.966

ZNF146 (UniProt Q15072)
inactive: [4] -0.059

WDR6 (UniProt Q9NNW5)
inactive: [1] -0.001 | [2] 0.02 | [3] 0.008 | [4] -0.021 | [5] -0.013

ZDHHC17 (UniProt Q8IUH5)
inactive: [3] 0.057 | [4] -0.181 | [5] -0.578

ZBTB40 (UniProt Q9NUA8)
UniProt Q9NUA8, sequence (Q9NUA8 whole entry, looked up): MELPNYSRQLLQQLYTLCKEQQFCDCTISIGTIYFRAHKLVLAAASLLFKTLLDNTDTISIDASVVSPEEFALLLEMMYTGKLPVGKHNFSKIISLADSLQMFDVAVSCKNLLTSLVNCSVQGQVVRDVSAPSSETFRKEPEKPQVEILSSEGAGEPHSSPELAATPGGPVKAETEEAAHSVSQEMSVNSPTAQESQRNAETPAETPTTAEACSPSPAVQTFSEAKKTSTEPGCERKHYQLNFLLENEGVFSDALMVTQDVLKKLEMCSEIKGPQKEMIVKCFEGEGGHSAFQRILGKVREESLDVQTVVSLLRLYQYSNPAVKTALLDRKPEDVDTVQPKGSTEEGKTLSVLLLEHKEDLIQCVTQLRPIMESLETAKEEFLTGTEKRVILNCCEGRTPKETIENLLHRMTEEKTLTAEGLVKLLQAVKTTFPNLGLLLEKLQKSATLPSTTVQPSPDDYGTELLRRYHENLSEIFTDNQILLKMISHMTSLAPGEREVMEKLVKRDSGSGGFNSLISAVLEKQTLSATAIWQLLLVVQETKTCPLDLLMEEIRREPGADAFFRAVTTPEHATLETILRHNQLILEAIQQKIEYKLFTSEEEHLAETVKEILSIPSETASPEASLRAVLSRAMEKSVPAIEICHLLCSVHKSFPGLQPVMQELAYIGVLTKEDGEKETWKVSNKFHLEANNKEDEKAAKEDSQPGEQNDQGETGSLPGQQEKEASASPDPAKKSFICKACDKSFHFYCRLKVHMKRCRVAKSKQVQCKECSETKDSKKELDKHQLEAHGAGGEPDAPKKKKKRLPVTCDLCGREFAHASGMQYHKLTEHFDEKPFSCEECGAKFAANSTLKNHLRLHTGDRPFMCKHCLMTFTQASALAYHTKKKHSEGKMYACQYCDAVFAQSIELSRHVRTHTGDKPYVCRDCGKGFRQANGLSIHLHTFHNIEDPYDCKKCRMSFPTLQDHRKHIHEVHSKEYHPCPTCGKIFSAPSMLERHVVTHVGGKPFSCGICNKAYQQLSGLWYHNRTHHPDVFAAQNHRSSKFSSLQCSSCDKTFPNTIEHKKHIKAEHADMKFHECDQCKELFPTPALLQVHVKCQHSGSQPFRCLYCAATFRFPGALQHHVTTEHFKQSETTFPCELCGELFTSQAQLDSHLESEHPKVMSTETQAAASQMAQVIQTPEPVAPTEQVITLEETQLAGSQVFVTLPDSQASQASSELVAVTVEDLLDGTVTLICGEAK
inactive: [3] -0.06 | [4] -0.004
active: [5] -0.432

YBEY (UniProt P58557)
inactive: [3] 0.046 | [4] -0.016

ZFYVE19 (UniProt Q96K21)
inactive: [1] 0.076 | [2] 0.042 | [3] 0.012 | [4] -0.032 | [5] -0.183

ZYG11A (UniProt Q6WRX3)
inactive: [1] -0.075 | [2] -0.13 | [5] -0.012

WAC isoform 5 (UniProt Q9BTA9)
inactive: [4] -0.232

WIPI2 isoform 6 (UniProt Q9Y4P8)
UniProt Q9Y4P8, sequence (Q9Y4P8 whole entry, looked up): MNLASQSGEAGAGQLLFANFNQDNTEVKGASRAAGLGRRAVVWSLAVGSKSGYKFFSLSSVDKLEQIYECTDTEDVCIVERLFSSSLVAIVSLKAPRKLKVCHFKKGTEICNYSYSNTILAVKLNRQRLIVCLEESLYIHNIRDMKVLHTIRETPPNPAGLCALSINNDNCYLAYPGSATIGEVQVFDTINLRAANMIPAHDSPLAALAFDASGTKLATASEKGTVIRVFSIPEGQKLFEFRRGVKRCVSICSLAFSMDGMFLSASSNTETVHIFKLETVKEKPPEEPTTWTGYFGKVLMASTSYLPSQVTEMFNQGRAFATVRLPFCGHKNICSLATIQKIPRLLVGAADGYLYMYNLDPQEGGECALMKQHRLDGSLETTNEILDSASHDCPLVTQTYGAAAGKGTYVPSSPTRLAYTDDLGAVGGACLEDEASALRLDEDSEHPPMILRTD
inactive: [1] 0.092 | [2] 0.088 | [5] -0.073

UQCC2 (UniProt Q9BRT2)
inactive: [1] 0.008 | [2] 0.019 | [3] -0.056 | [4] -0.057 | [5] 0.095

WIPI1 (UniProt Q5MNZ9)
inactive: [1] 0.094 | [2] 0.023 | [4] 0.035 | [5] -0.031

ZSCAN21 (UniProt Q9Y5A6)
inactive: [5] -0.074

ZC3HC1 (UniProt Q86WB0)
inactive: [1] 0.002 | [2] 0.045 | [3] 0.006 | [4] 0.019 | [5] 0.061

Reference: the supplement of paper PMC10849652
